Screening data (PubChem)
Luc counter – Counterscreen for Luciferase (Kinase-Glo TM) Inhibition. Potency, µM (highest dose often 38.3 µM), for inactives: at the top dose activity change, negative = inhibition, usual class: inhibitors. Luciferin 4-monooxygenase (Photuris pensylvanica), Q27757. 0.28% of 200,000 active. Kinase-Glo luciferase, ATP luminescence, 8 min. AID 1379, 2008; further: on the % scale 0 is the no-effect control and ±100 the full control effect; nearly all actives have a fitted effect of over 60% in size
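Kinase-Glo luciferase light output from ATP and luciferin was measured with 10 uM ATP, within the enzyme's linear range. Buffer: 50 mM imidazole pH 7.2, 50 mM KCl, 7 mM MgCl2, 0.01% Tween 20, 0.05% BSA; luminescence read after 8 min at ambient temperature.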
NPC1 promoter act – qHTS Assay for NPC1 Promoter Activators; 2.4% of 320,000 active; Potency, µM (doses to about 9.22 µM), for the others: top-dose activation, usual class: activators; Huh7 NPC1 promoter luciferase reporter, 24 h; further: % of control where 0% means no effect; nearly all actives have a fitted effect of over 60% in size
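Huh7 cells stably carrying NPC1 promoter–luciferase, plated in Opti-MEM with 10% FBS for 2 h, were exposed to compound in DMSO for 24 h at 37 °C; luciferase reagent was added for 10 min and luminescence read.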
Rab9 prom act – qHTS Assay for Rab9 Promoter Activators; 2.8% of 320,000 active; AID 485297, 2010; Potency, µM (doses to about 9.22 µM), inactives show top-dose activation, negative = inhibition, hits mostly activators; Huh7 Rab9 promoter-luciferase reporter, luminescence, 24 h; further: % of control where 0% means no effect; nearly all actives have a fitted effect of over 60% in size
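Quantitative HTS format; Huh7 Rab9-luciferase reporter cells (1500/well) receive compound 2 h post-plating, incubate 24 h at 37 °C, then get luciferase reagent for 10 min before luminescence reading.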
FLuc counter – qHTS profiling assay for firefly luciferase inhibitor/activator using purifed enzyme and Km concentrations of substrates (counterscreen for miR-21 project); Luciferin 4-monooxygenase (Photinus pyralis), P08659; purified FLuc, Km substrates, luminescence inhibition; Potency, µM (doses to about 57.5 µM), inactives show at the top dose activity change, negative = inhibition, most hits filed as inhibitors; 6.9% of 360,000 active; AID 588342, 2011;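 further: plate controls were vehicle for no effect and reference inhibitor for full effect; nearly all actives have a fitted effect of over 55% in size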
Target sequence (P08659 whole entry, looked up): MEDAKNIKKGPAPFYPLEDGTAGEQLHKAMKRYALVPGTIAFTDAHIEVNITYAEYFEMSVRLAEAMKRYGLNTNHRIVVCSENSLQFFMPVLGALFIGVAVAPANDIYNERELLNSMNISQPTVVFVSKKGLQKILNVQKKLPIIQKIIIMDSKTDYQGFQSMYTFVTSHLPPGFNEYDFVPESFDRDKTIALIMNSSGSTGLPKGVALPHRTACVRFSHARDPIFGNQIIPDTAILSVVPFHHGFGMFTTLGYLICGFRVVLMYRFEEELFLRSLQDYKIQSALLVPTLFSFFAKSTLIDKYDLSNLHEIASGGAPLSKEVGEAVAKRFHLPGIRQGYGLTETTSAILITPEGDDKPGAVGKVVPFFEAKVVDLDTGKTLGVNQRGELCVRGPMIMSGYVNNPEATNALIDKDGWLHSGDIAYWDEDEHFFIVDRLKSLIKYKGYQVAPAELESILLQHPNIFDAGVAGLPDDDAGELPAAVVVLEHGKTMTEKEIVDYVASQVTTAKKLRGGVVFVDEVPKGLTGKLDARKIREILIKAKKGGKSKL
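Purified P. pyralis luciferase, 10 nM final, with Km-level 10 uM D-luciferin and 10 uM ATP in 50 mM Tris acetate pH 7.5, 10 mM Mg acetate, 0.01% Tween-20, 0.05% BSA; 6-point qHTS titration about 60 µM downward; luminescence read.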
ELG1 genotox – qHTS screen for small molecules that induce genotoxicity in human embryonic kidney (HEK293T) cells expressing luciferase-tagged ELG1 | HEK293T ELG1-luciferase reporter, luminescence, 16 h | Potency, µM (doses to about 46 µM), without a hit: top-dose activity change, positive = activation, hits mostly activators | 1.3% of 330,000 active | AID 504466, 2011; further: % of control where 0% means no effect; nearly all actives have a fitted effect of over 60% in size
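DMSO vehicle served as control against compound-treated ELG1-luciferase HEK293T cells; exposure lasted 16 hr at 37 °C and 5% CO2, followed by ONE-Glo luminescence detection after 30 min.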
SMN2 splice enh – qHTS Assay for Enhancers of SMN2 Splice Variant Expression; Potency, µM (titrated, usually from 46.1 µM), without a hit: at the top dose activity change, positive = activation, actives largely listed as activators; 2.8% of 210,000 active; AID 1458, 2008; HEK293 SMN2-luciferase splicing reporter, luminescence, 30-36 h; further: % of control where 0% means no effect; nearly all actives have a fitted effect of over 55% in size
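qHTS luciferase splicing reporter: luminescence rises when SMN2 exon 7 is included in transfected HEK293 cells. Compound exposure lasted 30-36 h at 37C, with 4.5 mM final sodium butyrate as control, followed by a ONE-Glo read.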
An asterisk follows results filed as active; ? = inconclusive; · = no result shown; [ ] = another dose, or the depositor's remark. The list is not random: actives were taken first. Their share in the collection is about 7.5%. The call rests on the fitted dose curve; in most records, active means well fitted curve in the direction sought with a large enough effect; inconclusive means small, poorly fitted or top-dose-only effect, or another doubt; inactive means no such curve, though single readings can be large; an effect the other way counts as inactive or inconclusive. Potency means the concentration at half of the fitted maximal effect.

SMILES	Luc counter	NPC1 promoter act	Rab9 prom act	FLuc counter	ELG1 genotox	SMN2 splice enh
COc1cccc(C(=O)Nc2cccc3cccnc23)c1OC	·	10.4%	0.9%	23.9µM*	9.0%	·
Cn1c(-c2ccccc2)cnc1SCC(=O)N1CCCCC1	-0.1%	0.398µM*	0.316µM*	1.2µM*	?	1.41µM*
CCc1ccc(OCc2cnc(Cl)s2)cc1	0.7%	18.5%	23.4%	21.3µM*	?	9.9%
CC(C)c1ccc(NC(=O)Cn2cc(S(=O)(=O)N3CCN(c4ccccc4F)CC3)c3ccccc3c2=O)cc1	·	·	·	-0.7%	·	-3.9%
O=C(O)CN1C(=O)/C(=C\c2cccc(OCc3ccccc3)c2)SC1=S	·	2.7%	6.6%	15.1µM*	5.2%	·
COCCn1c(=O)c(-c2ccc(Cl)cc2)nc2cnc(Oc3ccccc3)nc21	1.2%	·	·	·	·	-24.9%
CC(=O)c1cccc(NC(=O)c2cnn(-c3ccccc3)c2C)c1	·	3.16µM*	3.98µM*	9.53µM*	?	·
COc1ccc(CN=C2NN=C(c3ccccc3)CS2)cc1	0.8%	18.0%	?	26.9µM*	12.8%	?
O=C(OCC(=O)N1CCc2ccccc21)c1cccnc1Cl	-10.0%	17.8%	5.2%	10.7µM*	?	1.8%
Cc1ccc(-n2ncc(C(=O)N3CCN(Cc4ccccc4)CC3)c2C2CCN(C(=O)OC(C)(C)C)CC2)c(C)c1	·	·	·	6.4%	·	·
CCCC(=O)NC(=S)Nc1cccc(NC(=O)c2ccc(Cl)cc2Cl)c1	·	-3.7%	-10.6%	13.5µM*	-5.0%	·
c1ccc(-c2nn[nH]n2)cc1	·	-1.6%	-0.8%	4.1%	0.4%	·
Cc1nc2c(cc1C#N)C(=O)c1ccccc1-2	-5.0%	-1.7%	1.6%	1.7%	3.2%	5.7%
CN(C)c1ccc(/C=N/NC(=O)c2ccccn2)cc1	·	0.501µM*	0.126µM*	1.69µM*	1.16µM*	·
Cc1c(CC(=O)NCCC(=O)O)c(=O)oc2cc3occ(-c4ccccc4)c3cc12	·	-2.0%	7.0%	15.1µM*	1.5%	·
CC(C)c1nc(SCC(=O)Nc2ccc(C(=O)O)cc2)c2c3c(sc2n1)CCCC3	·	-1.8%	-0.7%	26.9µM*	9.5%	·
COc1cc2c(cc1OC)CN(C(=S)Nc1ccc(C)cc1C)CC2	4.0%	-4.6%	-0.7%	4.6%	0.7%	-3.3%
CCOc1ccc(NC(=O)Nc2ccccc2SC)cc1	11.2µM*	3.98µM*	?	2.69µM*	?	·
Clc1ccc(CCNc2ncnc3nc[nH]c23)cc1	-0.9%	0.0%	-7.3%	-19.0%	-1.7%	-63.1%
Cc1cc(C)nc(N/N=C/c2ccccc2OCc2ccc(Cl)cc2)n1	0.4%	8.6%	2.5%	?	9.6%	30.0%
CCN(CC)c1ccc(/C=N/OCC(=O)Nc2cccc(C)c2)cc1	-1.9%	2.4%	1.6%	12µM*	-0.5%	-6.4%
CCN1CCc2c(sc(-n3cccc3)c2C(C)NC(=O)Nc2ccccc2C)C1 (stereo not drawn)	·	·	·	-1.0%	·	·
CCOC(=O)c1sc(NC(=O)Nc2ccc(Cl)cc2)nc1C	-1.3%	3.98µM*	?	2.69µM*	2.1%	?
COc1ccccc1NC(=O)Cn1c([N+](=O)[O-])cnc1C	·	2.2%	-3.3%	4.4%	-3.5%	·
C(=N\Nc1nn[nH]n1)/c1ccccc1	-5.6%	-1.0%	0.3%	-0.5%	3.2%	-4.9%
COC(=O)c1ccc(C(NC(=O)c2ccco2)[C@]2(C)C[C@H]2C2CCCCC2)cc1 (stereo partly drawn)	-5.9%	·	·	·	·	-32.9%
CCCCn1nc(NC(=O)CC)c2cc3cc(OC)ccc3nc21	·	3.2%	7.0%	0.4%	-0.5%	·
